HEK293 viab: cell viability loss counter-screen; HEK-293-SNCA-luc viability, GF-AFC fluorescence, 24 h; Potency, µM (titrated, usually from 57.1 µM), actives largely listed as cytotoxic; actives 0.12% (n = 150,000); AID 1671193; also: nearly all actives have a fitted effect of over 30% in size
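HEK-293-SNCA-luc cells (1500/well) plated 24 h, then exposed 24 h to a dilution series; GF-AFC added 30 min at 37C, fluorescence 405/540 nm; normalised to medium-only and DMSO wells, Hill fit.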
NIH3T3 tox: kills NIH 3T3 cells; NIH 3T3 viability, CellTiter-Glo ATP luminescence, 48-72 h; Potency, µM (highest dose often 96.7 µM), most hits filed as inhibitors; actives 4.3% (n = 94,000); AID 1345082; also: nearly all actives have a fitted effect of over 55% in size
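ATP-dependent luminescence (CellTiter-Glo) served as the viability signal for NIH 3T3 cells treated with compound for 48 or 72 hr at 37 °C.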
Luciferase inh: inhibitors of firefly (Photinus pyralis) luciferase. P08659. purified P. pyralis luciferase, luminescence, biochemical. Potency, µM (titrated, usually from 115 µM), hits mostly inhibitors. actives 2.5% (n = 76,000); also: nearly all actives have a fitted effect of over 65% in size
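Luminescence read by CCD imager after adding enzyme (10nM final) to wells holding compound, titrated in qHTS. Substrates 10uM each D-luciferin and ATP; buffer 50mM Tris acetate pH 7.5, 10mM Mg acetate, Tween-20, BSA.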
SNCA expr inh: SNCA gene expression inhibition; AID 1671194; HEK-293 SNCA-luciferase knock-in, luminescence, 24 h; Potency, µM (top dose mostly 57.2 µM), hits mostly inhibitors; actives 0.17% (n = 140,000); also: nearly all actives have a fitted effect of over 45% in size
hNpr1 antagonist: antagonists of human natriuretic peptide receptor Npr1; Potency, µM (top dose mostly 46.3 µM), actives largely listed as inhibitors; P16066; HEK293 hNpr1 GloSensor cGMP, ANP-stimulated luminescence; AID 1347048; actives 1.6% (n = 76,000); calls by dose curve; also: nearly all actives have a fitted effect of over 60% in size
Target sequence (P16066 whole entry, looked up): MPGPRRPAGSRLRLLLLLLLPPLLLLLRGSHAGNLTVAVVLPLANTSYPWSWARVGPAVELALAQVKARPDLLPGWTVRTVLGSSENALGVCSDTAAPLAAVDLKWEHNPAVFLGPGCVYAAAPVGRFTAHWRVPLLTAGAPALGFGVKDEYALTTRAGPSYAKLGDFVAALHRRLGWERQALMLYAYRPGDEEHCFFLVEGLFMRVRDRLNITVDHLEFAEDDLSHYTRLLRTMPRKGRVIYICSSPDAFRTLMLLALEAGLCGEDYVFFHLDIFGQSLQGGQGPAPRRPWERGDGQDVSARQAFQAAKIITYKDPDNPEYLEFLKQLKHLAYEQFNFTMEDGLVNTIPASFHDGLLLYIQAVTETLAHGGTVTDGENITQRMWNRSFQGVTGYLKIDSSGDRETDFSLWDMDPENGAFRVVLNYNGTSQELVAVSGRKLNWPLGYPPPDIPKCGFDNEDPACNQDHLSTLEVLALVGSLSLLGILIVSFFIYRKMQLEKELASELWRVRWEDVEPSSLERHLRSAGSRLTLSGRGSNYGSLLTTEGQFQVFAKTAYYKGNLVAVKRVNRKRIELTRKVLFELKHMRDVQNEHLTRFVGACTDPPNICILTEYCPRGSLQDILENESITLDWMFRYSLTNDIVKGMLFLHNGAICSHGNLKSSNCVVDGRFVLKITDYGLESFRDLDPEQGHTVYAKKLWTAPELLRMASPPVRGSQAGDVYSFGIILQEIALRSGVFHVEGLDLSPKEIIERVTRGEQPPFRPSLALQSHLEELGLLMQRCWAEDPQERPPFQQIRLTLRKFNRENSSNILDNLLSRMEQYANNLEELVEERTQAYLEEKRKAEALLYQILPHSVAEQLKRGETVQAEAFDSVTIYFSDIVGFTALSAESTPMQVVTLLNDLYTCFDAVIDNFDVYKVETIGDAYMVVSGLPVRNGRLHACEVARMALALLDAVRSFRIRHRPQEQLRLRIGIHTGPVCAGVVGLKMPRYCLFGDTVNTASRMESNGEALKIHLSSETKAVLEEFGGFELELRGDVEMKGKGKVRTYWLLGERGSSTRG
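Compound pre-incubated 30 min at room temperature on GloSensor-loaded HEK293 cells stably carrying hNpr1 and the pGS-40F cGMP biosensor. Stimulation uses hNppA at 0.1 nM final; luminescence is taken at baseline and 20 min post-agonist.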
HEK293 tox: cytotoxic compounds in HEK 293 cells. Potency, µM (titrated, usually from 115 µM), most hits filed as inhibitors. HEK 293 viability, ATP luminescence (CellTiter-Glo), 48-72 h. actives 6.6% (n = 94,000); also: nearly all actives have a fitted effect of over 60% in size
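Cytotoxicity was scored by loss of ATP-coupled luminescence (CellTiter-Glo) in HEK 293 cells. Compound treatment ran 48 or 72 hr at 37 degree Celsius, 5% CO2, 95% humidity.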
Hits are given with their value. Only some compounds are listed: those with a hit (about 7.4% of all), similar ones and a draw of the others. Unless noted, calls follow the shape of the dose curve; as a rule, active = well fitted curve in the direction sought with a large enough effect; inconclusive = small, poorly fitted or top-dose-only effect, or another doubt; inactive = no such curve, though single readings can be large; an effect the other way counts as inactive or inconclusive.

For Fc1ccc2nc([C@H]3CCN(Cc4ccc(F)c(F)c4)C3)[nH]c2c1 the results were HEK293 viab inactive, NIH3T3 tox inconclusive, Luciferase inh inconclusive, SNCA expr inh inactive, hNpr1 antagonist inconclusive and HEK293 tox 56µM.
C=CC(=O)Nc1cccc(Nc2nc(Nc3ccc(NC4CN(CCF)C4)cc3OC)ncc2C(F)(F)F)c1 was read as HEK293 viab 4.74µM.
Screening COc1ccc(CCNC(=O)Cn2nc3n(c2=O)CCCC3)cc1OC returned HEK293 viab inactive, NIH3T3 tox inactive, Luciferase inh inactive, SNCA expr inh inactive, hNpr1 antagonist inactive and HEK293 tox inactive.
Cn1cnc2cc(-c3ccc(F)cc3)cc(C(=O)NCCCn3ccnc3)c21 was read as HEK293 viab inactive, NIH3T3 tox inconclusive, Luciferase inh inactive, SNCA expr inh inactive, hNpr1 antagonist inactive and HEK293 tox inactive.
For CCn1ccc(C(=O)N2CCC(CCOc3ccccc3F)C2)n1 (stereo not given) the results were HEK293 viab inactive, NIH3T3 tox inconclusive, SNCA expr inh inactive and HEK293 tox inconclusive.
`CCOc1ccccc1C(=O)NC1CCCN(c2cc(-c3ccc(F)cc3)[nH]n2)C1` (stereo not given) gave HEK293 viab inactive, NIH3T3 tox 31.6µM, Luciferase inh inactive, SNCA expr inh inactive, hNpr1 antagonist inactive and HEK293 tox 39.8µM.
O=C(NCCc1ccc(Cl)cc1)c1nc2sccn2c1-c1ccc(F)cc1 was read as HEK293 viab inactive, NIH3T3 tox inconclusive, SNCA expr inh inactive and HEK293 tox inconclusive.
`Cc1ccccc1-c1cnc2[nH]cc(CC(=O)NCCN(C)C)c2c1` gave HEK293 viab inactive, NIH3T3 tox inconclusive, Luciferase inh inactive, SNCA expr inh inconclusive, hNpr1 antagonist inactive and HEK293 tox 40µM.
`COc1ccc(CN2C[C@H](O)C[C@H]2c2nc(-c3ccncc3)no2)cc1` gave HEK293 viab inactive, NIH3T3 tox inactive, Luciferase inh inactive, SNCA expr inh inactive, hNpr1 antagonist inactive and HEK293 tox inconclusive.
`O=C(c1cccc(O)c1)N1CC=C(c2cnc3cnc(-c4ccccc4)cn23)CC1` gave HEK293 viab inactive, NIH3T3 tox inconclusive, Luciferase inh inactive, SNCA expr inh inactive, hNpr1 antagonist inactive and HEK293 tox 100µM.
Screening COc1cccc(-c2ccc(CN3CCCC3C(=O)N3CCN(c4ncccn4)CC3)cc2)c1 (stereo not given) returned HEK293 viab inactive, NIH3T3 tox 20µM, SNCA expr inh inactive and HEK293 tox inconclusive.
Screening O=C(Nc1cccc(Cl)c1)C1=NO[C@@H]2CN(c3ccccn3)C[C@H]12 returned HEK293 viab inactive, NIH3T3 tox inconclusive, Luciferase inh inactive, SNCA expr inh inactive, hNpr1 antagonist inactive and HEK293 tox 100µM.
Screening O=C(c1cccc(Cl)c1)N1CCC(C(=O)N2CCC(c3nc4ccncc4[nH]3)CC2)CC1 returned HEK293 viab inactive, NIH3T3 tox inactive, SNCA expr inh inactive and HEK293 tox inactive.
For COc1ccc(CNC(=O)C2CCN(c3nccc(Nc4ccccc4Cl)n3)CC2)cc1 the results were HEK293 viab inactive, NIH3T3 tox 35µM, SNCA expr inh inactive and HEK293 tox 25µM.
`COc1ccc(C(=O)N2C[C@@H](F)C[C@H]2C(=O)N2CCCCC2)c(OC)c1` gave HEK293 viab inactive, NIH3T3 tox inactive, Luciferase inh inactive, SNCA expr inh inactive, hNpr1 antagonist inactive and HEK293 tox inactive.
For O=C(NCC1CCCO1)c1ccc(-c2ccc(N3CCCCC3)nc2)cc1 (stereo not given) the results were HEK293 viab inactive, NIH3T3 tox inactive, Luciferase inh inconclusive, SNCA expr inh inactive, hNpr1 antagonist inactive and HEK293 tox inactive.
Screening O=c1c2nc(-c3ccsc3)ccc2ncn1-c1ccc(F)cc1F returned HEK293 viab inactive, NIH3T3 tox 45µM, Luciferase inh inactive, SNCA expr inh inactive, hNpr1 antagonist inactive and HEK293 tox 100µM.
COc1ccc(CC(=O)N2CCC(N3C(=O)c4c(c(C)nn4-c4ccccc4)C3C(C)C)C2)cc1 (stereo not given) was read as NIH3T3 tox 40µM and HEK293 tox inconclusive.
For CCc1cc(=O)n(CC(=O)Nc2cc(OC)ccc2OC)c(-c2cccc(F)c2)n1 the results were HEK293 viab inactive, NIH3T3 tox inactive, Luciferase inh inactive, SNCA expr inh inactive, hNpr1 antagonist inactive and HEK293 tox inactive.
`CCn1nccc1C(=O)N1CCCC(c2nnnn2-c2ccccc2)C1` (stereo not given) gave HEK293 viab inactive, NIH3T3 tox inactive, Luciferase inh inactive, SNCA expr inh inactive, hNpr1 antagonist inactive and HEK293 tox inactive.
`COc1ccc(CNC(=O)C2CCCN2Cc2ccc(-c3cccc(OC)c3)cc2)cc1` (stereo not given) gave HEK293 viab inactive, NIH3T3 tox 40µM, SNCA expr inh inactive and HEK293 tox 32µM.
For CN1CCCC2(CCN(C(=O)CCCOc3ccccc3)C2)C1=O (stereo not given) the results were HEK293 viab inactive, NIH3T3 tox inactive, Luciferase inh 28µM, SNCA expr inh inactive, hNpr1 antagonist inactive and HEK293 tox inactive.
For COc1ccc2ccc(OCc3nc(C(=O)NCc4cnc(C)cn4)co3)cc2c1 the results were HEK293 viab inactive, NIH3T3 tox inconclusive, Luciferase inh inactive, SNCA expr inh inactive, hNpr1 antagonist inactive and HEK293 tox inconclusive.
`COC(=O)[C@@H]1Cc2c([nH]c3ccccc23)[C@H]2C[C@@H](NCCCn3ccnc3)C[C@@H](c3ccc(Cl)c(F)c3)N21` gave HEK293 viab inactive, NIH3T3 tox 25µM, Luciferase inh inactive, SNCA expr inh inactive, hNpr1 antagonist inactive and HEK293 tox 28µM.
Cc1ccc(C)c(NC(=O)Cn2c(=O)c(-c3noc(C)n3)c3n(c2=O)CCCCC3)c1 was read as HEK293 viab inactive, NIH3T3 tox inactive, Luciferase inh inactive, SNCA expr inh inactive, hNpr1 antagonist inactive and HEK293 tox inactive.
Screening O=C1CC2(CCN(CC3CCCCC3)CC2)Oc2ccccc2N1 returned HEK293 viab inactive, NIH3T3 tox inactive, Luciferase inh inactive, SNCA expr inh inactive, hNpr1 antagonist inactive and HEK293 tox inconclusive.
